Here are results for 18 compounds from PubChem BioAssay.

This experiment in a line: Primary imaging screen for DUSP6 inhibitors that restore phospho-Erk in transfected HeLa cells, chemical complementation (AID 609). Particulars: HeLa MKP-3 transfected, phospho-Erk imaging KS statistic; measured here: cell density z-score; at 10 µM; cells stimulated with TPA for 15 min.
`COc1cccc(C(=O)OC2CCCN(C)C2)c1` (stereo not drawn) came in with a z-score of 0.452.

`FC(F)(F)c1cccc(N2CCc3cn[nH]c32)c1` displayed a z-score of 0.755.

The compound `Cc1cc(=O)oc(C)c1C(=O)NCCC1=CCCCC1` showed a z-score of -1.14.

In turn, `COCCNC(=O)C(C#N)c1nc2ccccc2nc1N1CCN(Cc2ccc3c(c2)OCO3)CC1` (stereo not drawn) had a z-score of -1.49.

For `Cc1cc(CC(=O)O)c(C)cc1CC(=O)O`, the z-score was -0.726.

In turn, `Nc1nc2n(n1)C(c1cccs1)CC(c1ccc(F)cc1)N2` (stereo not drawn) registered a z-score of 0.349.

As to `CCOC(=O)C1=Nc2ccccc2C1=[N+]=[N-]`, the z-score was -0.487.

In the case of `CCc1nc2c(sc3nc(N4CCOCC4)c4c(c32)CC(C)(C)OC4)c(=O)o1`, the z-score was -0.303.

For `CC(=O)/C(C#N)=C1\NC(=O)C(Cc2ccccc2Cl)S1` (stereo not drawn), the z-score was 1.48.

Consider `COC(=O)/C=c1/s/c(=C(\C#N)C(=O)NCc2ccco2)n(-c2ccccc2)c1=O`, for which the z-score was -0.296.

The compound `O=C(NCCCN1CCOCC1)C1(c2ccccc2)CCOCC1` yielded a z-score of -0.279.

As for `CCN(CC)CCN1C(=O)C(=O)/C(=C(/O)c2c(C)[nH]c(C(=O)OC)c2C)C1c1ccccc1` (stereo not drawn), the z-score was found to be 0.278.

In the case of `Cc1ccc(S(=O)(=O)c2cc3c(=O)n4cccc(C)c4nc3n(CC3CCCO3)c2=N)cc1` (stereo not drawn), the z-score amounted to 0.122.

In turn, `COC(=O)C(NC(=O)c1ccco1)(Nc1nc(C)cs1)C(F)(F)F` (stereo not drawn) yielded a z-score of -0.487.

`CC(=O)C1=C(O)C(=O)N(c2ccc(Br)cn2)C1c1ccccc1F` (stereo not drawn) gave a z-score of 1.35.

Compound `Cc1ccc(S(=O)(=O)N(CC(O)CN2CCOCC2)c2cc(Cl)ccc2Cl)cc1` (stereo not drawn) had a z-score of -0.865.

Compound `CCNC(=O)COn1c(SCC(=O)NCC)nc2ccccc2c1=O` showed a z-score of 0.564.

`CCCOc1cccc(C2/C(=C(/O)c3ccc(F)cc3)C(=O)C(=O)N2CCN(C)C)c1` (stereo not drawn) returned a z-score of 0.0201.
